Test results reported in PubChem BioAssay AID720597 (Broad Institute, 2013).
Results with a measured potency or affinity are listed apart. Active and inactive are the calls of the source.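 How the source made its calls: active means fitted half-maximal dose no more than twice the top valid tested dose, for compounds that lower signal; inconclusive means fit invalid, or curve flat with activity between -70 and -30; inactive means potency past limit, curve flat within ±30, or signal increasing.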

What follows are compounds tested against NAD-dependent protein deacylase sirtuin-5, mitochondrial (Homo sapiens) (UniProt Q9NXA8) (assay: blockers of sirtuin-5 peptide desuccinylation – biochemical, fluorescence imaging, cherry-pick, set 6, dose response (AID 720597;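 further: lower AMC signal can also come from blocking the trypsin step; 0% = median of neutral control wells and -100% = median of positive control wells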)). Settings: Purified SirT5, succinyl-peptide-AMC/trypsin fluorescence; series mostly up to 15 µM; activity change, negative = inhibition: at the top concentration.
Chain of NAD-dependent protein deacylase sirtuin-5, mitochondrial (Homo sapiens) (Q9NXA8 whole entry, looked up): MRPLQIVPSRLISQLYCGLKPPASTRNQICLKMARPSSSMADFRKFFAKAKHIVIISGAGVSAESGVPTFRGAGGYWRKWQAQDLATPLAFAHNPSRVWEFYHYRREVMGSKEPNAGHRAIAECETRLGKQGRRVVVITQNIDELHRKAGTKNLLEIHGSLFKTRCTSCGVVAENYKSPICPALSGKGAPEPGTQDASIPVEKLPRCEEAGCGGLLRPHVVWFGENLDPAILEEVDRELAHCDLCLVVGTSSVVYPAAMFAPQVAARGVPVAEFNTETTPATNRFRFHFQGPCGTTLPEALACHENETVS

Activity change, negative = inhibition, inactive:
C[C@H]1CN([C@@H](C)CO)S(=O)(=O)c2ccc(/C=C/c3ccccc3)cc2O[C@H]1CN(C)C(=O)c1ccc2c(c1)OCO2 -5.88%, CCOC(=O)N(C)C[C@H]1OCc2ccccc2-c2ccccc2C(=O)N([C@H](C)CO)C[C@@H]1C -2.78%, CC(C)NC(=O)NCC[C@H]1CC[C@@H](NS(=O)(=O)c2ccc(-c3ccccc3)cc2)[C@H](CO)O1 -21.9%, C[C@@H]1CN([C@@H](C)CO)C(=O)c2cccc(NC(=O)c3ccc(-c4nccs4)cc3)c2O[C@@H]1CN(C)Cc1ccc(C(F)(F)F)cc1 -0.017% [at 7.5 µM], C[C@@H]1CCCCO[C@H](CN(C)C(=O)Nc2ccc(C(F)(F)F)cc2)[C@@H](C)CN([C@H](C)CO)C(=O)c2cc(NS(=O)(=O)c3ccc(Cl)cc3)ccc2O1 2.91%, COc1ccccc1-c1ccc2c(c1)O[C@H](CN(C)S(=O)(=O)c1ccc(F)cc1)[C@@H](C)CN([C@@H](C)CO)S2(=O)=O -8.92%, C[C@H](CO)N1C[C@H](C)[C@@H](CN(C)Cc2ccccc2F)Oc2cc(C#CC3CC3)ccc2S1(=O)=O 29.7%, C[C@@H]1CCCCO[C@H](CN(C)C(=O)Nc2ccc(F)cc2)[C@@H](C)CN([C@H](C)CO)C(=O)c2cc(NC(=O)Nc3ccc(F)cc3)ccc2O1 21%, COCC(=O)Nc1ccc2c(c1)[C@@H]1C[C@@H](CC(=O)NCc3ccccc3OC)O[C@@H](CO)[C@@H]1O2 -5.39%, C[C@@H]1CN([C@@H](C)CO)C(=O)c2cc(C#CCN(C)C)cnc2O[C@H]1CN(C)Cc1ccncc1 -23.3%
